Source: PubChem BioAssay AID1259422 (The Scripps Research Institute Molecular Screening Center, 2018)
Several values for one entry are separate records, joined by “and”; a condition that tells them apart may be missing. Equal values may be shown once. Out of some 640,000 compounds screened, about 9,300 (1.5%) were called active. This is one part of a sample in which actives are shown more often than they occur. Rule as the data show it: active = inhibition above about 32%; inactive = the rest.

Assay: TEAD-YAP interaction inhibition, primary screen, TEAD-YAP interaction inhibitor project, luminescence, HEK-TIYL cells (AID 1259422);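 also: 0% = median of test compound wells and 100% = reference inhibitor wells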
Details: TEAD-Gal4/YAP UAS-luciferase luminescence, at 9.12 µM, hits give high values

SMILES | inhibition
Cn1c2c(c(=O)n(C)c1=O)C(c1ccc(F)cc1)C1=C(COC1=O)N2 (stereo not drawn) | 13.2% (inactive)
O=C(Nc1ccc(N2CCOCC2)c(Cl)c1)c1ccc(-c2ccccc2[N+](=O)[O-])o1 | 11.7% (inactive)
COc1cc(C(=O)Nc2ncc(Cc3ccccc3Cl)s2)cc(OC)c1OC | 57.5% (active)
COc1cc(OC)nc(Oc2cccnc2/C=N/Nc2ccccc2[N+](=O)[O-])n1 | -11.9% (inactive)
O=S(=O)(c1ccc(Cl)c(C(F)(F)F)c1)N1CCNCC1 | 3.58% (inactive)
Cc1cc(C(=O)COC(=O)C(CC(C)C)NC(N)=O)c(C)n1Cc1cccs1 (stereo not drawn) | 66.1% (active)
CC(=O)Nc1ccc(Nc2nc(Nc3cnccn3)nc3c2ncn3-c2ccccc2)cc1 | 49.2% (active)
COc1cccc(/C=N/NC(=O)c2cccc(NC(=O)c3ccc(F)cc3)c2)c1O | 28.7% (inactive)
CC(=O)Nc1ccc(NC(=O)c2cc3nc(C)ccc3o2)cc1 | 6.06% (inactive)
CCOC(=O)CC(=O)CSc1ccc2nnc(-c3ccc(Cl)cc3)n2n1 | 1.1% (inactive)
COc1ccc(-c2nnc(SCC(=O)NC(=O)NCc3ccco3)o2)cc1OC | 12.3% (inactive)
OC1(c2cccnc2)CCN(Cc2nc(N3CCOCC3)c3cc(Cl)ccc3n2)CC1 | -1.26% (inactive)
CCOC(=O)c1cnc2c(Cl)c(Cl)ccc2c1NCCOC(=O)c1cccnc1 | 0.48% (inactive)
CCOc1cc(/C=C(\C#N)c2nc3ncc(Br)cc3[nH]2)ccc1O | -0.3% (inactive)
Cc1nc2sccn2c1C(=O)NCc1cccc(Cl)c1 | 12.9% (inactive)
COc1ccc(/C(C)=N/Nc2nc3ccccc3[nH]2)cc1 | -5.09% (inactive)
COc1c(C)c2c(c(O)c1C/C=C(\C)CCC(=O)O)C(=O)OC2 | 39.5% (active) and 67.1% (active)
CCN1/C(=C/c2ccc3cc(C)ccc3[n+]2CC)Sc2ccc(OC)cc21 | 83.3% (active)
COc1ccc(-n2nc3cc(C)c(NC(=O)c4ccccc4I)cc3n2)cc1 | -23.3% (inactive)
COc1ccc(CCNc2nc(SCC#N)nc3ccccc23)cc1OC | -11.4% (inactive)

SMILES | inhibition
Cc1nc(N2CCN(c3ccccn3)CC2)c2c(C)c(C(=O)N3CCN(Cc4ccc5c(c4)OCO5)CC3)sc2n1 | 36.8% (active)
CN(CC(=O)N1CCOCC1)c1ncnc2scc(-c3ccc(F)cc3)c12 | 2.08% (inactive)
O=C1CN(C(=O)CCl)c2ccccc2N1 | 14.1% (inactive)
Cn1c(=O)cc(OCC(=O)NCCN2CCOCC2)c2ccccc21 | -3.6% (inactive)
OC1(c2ccc(F)cc2)CC2CCC(C1)N2c1ncnc2nc[nH]c12 (stereo not drawn) | 1.25% (inactive)
CCn1c(COc2ccccc2)nnc1Sc1ccc([N+](=O)[O-])cc1C=O | 59.5% (active)
O=C(c1cc(-c2cccs2)on1)N1CCCC1 | -49.2% (inactive)
Cc1ccc2c(c1)C(=O)c1cc3ccccc3nc1-2 | -59.4% (inactive)
C=CCOC(=O)c1[nH]c2c(c1C)C(=O)CC(c1ccccc1)C2 (stereo not drawn) | 42.7% (active)
Cc1cc(Cl)c(S(=O)(=O)N2CCCc3ccccc32)cc1OCC(N)=O | 4.13% (inactive)
O=C1CCCN1CCCNc1nc(Nc2ccccc2)c2ncn(-c3ccsc3)c2n1 | 8.67% (inactive)
CC(NC(=O)CSCc1ccccc1Cl)c1ccccc1 (stereo not drawn) | -4.44% (inactive)
Cc1ccsc1/C=N/NS(=O)(=O)c1ccc(Br)cc1 | -2.4% (inactive)
CCOc1ccccc1OCC(=O)OCc1ccccc1 | 2.74% (inactive)
CCN1CCN(C2=C(Cl)C(=O)N(c3cccc(C(=O)OC)c3)C2=O)CC1 | 23.4% (inactive)
N#Cc1c(-c2ccc(F)cc2)cc(C2CC2)nc1SCCN1C(=O)c2ccccc2C1=O | 7.65% (inactive)
O=C(c1cc(Cl)ccc1[N+](=O)[O-])N1CCCc2ccccc21 | 10.8% (inactive)
CCOC(=O)C1=C(c2ccc(OC)cc2)C(=O)c2ccccc2C1=O | 96% (active)
COc1ccc([N+](=O)[O-])cc1NC(=O)c1cnc(N2CCN(c3ncccn3)CC2)c2ccccc12 | 36.3% (active)
Cc1ccc2[nH]c3c(c2c1)CCCC3NC=O (stereo not drawn) | 5.42% (inactive)

SMILES | inhibition
Cc1cc(N2CCCC2)nc(N2CCN(C(=O)c3ccccc3Cl)CC2)n1 | 33.1% (active)
CCOC(=O)c1ccccc1NC(=O)/C=C/c1ccc(OC)cc1 | 4.72% (inactive)
O=C(CN1C(=O)c2ccccc2S1(=O)=O)N1CCN(Cc2ccccc2)CC1 | -9.54% (inactive)
CC(=O)NC(NC(C)=O)c1cccnc1 | -0.95% (inactive)
COc1ccc(N2CC(O)=C(c3nc4ccccc4c(=O)[nH]3)C2=N)cc1 | 0.42% (inactive)
Cc1ccc(/C=C2/SC(=Nc3ccccc3Cl)NC2=O)cc1 | 37.2% (active)
COc1ccc(-c2cc(C(F)(F)F)n3nc(C(=O)NCc4ccccc4Cl)cc3n2)cc1 | -8.37% (inactive)
COc1cccc(-c2cnn3c(N4CCC(O)CC4)ccnc23)c1 | 21.5% (inactive)
COc1ccc(/C=N/N=C2/NC(=O)CS2)c(OC)c1 | -13.7% (inactive)
O=C(NCCOc1ccccc1)c1cc(NC2CCN(Cc3ccccc3)CC2)nc2ccccc12 | 10.3% (inactive)
Cc1ccc2oc(=O)c3cnn(CC(=O)N4CCN(c5ccccn5)CC4)c3c2c1 | 1.66% (inactive)
CCS(=O)(=O)N1CCN(C(=O)c2ccccc2Cl)CC1 | -4.13% (inactive)
O=C(COC(=O)CCN1C(=O)C2CC=CCC2C1=O)Nc1ncc(Cl)cc1Cl (stereo not drawn) | 5.49% (inactive)
CCCNc1cc(-c2cccc(N)c2)ncn1 | -10.6% (inactive)
CCc1nc2sc3c(N4CCCC4)ncnc3c2c2c1COC(C)(C)C2 | -9.9% (inactive)
COc1cccc(/C=N/NC(=O)c2ccccc2I)c1O | 13.4% (inactive)
CCCCn1c(N)c(N2CCOCC2)c(=O)[nH]c1=O | 2.71% (inactive)
CNC(=O)c1ccccc1Nc1cc(Nc2ccc(N3CCOCC3)cc2OC)ncc1F | 6.22% (inactive)
